Measured values as given in PubChem BioAssay (NCI).
Several values for one entry are separate records, joined by “and”; a condition that tells them apart may be missing. Identical values can stand only once. Compounds without any hit were thinned out: in the full panel of roughly 83,000, 20% have a hit.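 Single-dose data. Exposure time 48 hours. Values below 10 considered active.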 Activity calls are given as the source filed them.

The compounds below were run on MDA-MB-468 breast (assay: NCI-60 one-dose screen, 48 h (100 = growth as untreated, 0 = no growth, -100 = all killed)). Conditions: 10 µM unless noted.

SMILES	growth
COc1cc(OC)cc(C(=O)Nc2cnc(Nc3ccc(N4CCOCC4)nc3)nc2Oc2ccc(C(F)(F)F)cc2)c1	81.1% (inactive)
CC(=O)Nc1ccc(CC#N)cc1Br	102% (inactive)
Cn1c(NCCc2ccc(O)c(O)c2)nc2c1c(=O)n(Cc1ccc(Cl)cc1)c(=O)n2C	19.4% (inactive)
Nc1c(C(=O)Nc2ccncc2)sc2nc3c(cc12)CCCCCCCC3	-75.7% (active)
Nc1ncncc1-c1ccc(F)cc1	105% (inactive)
CCN(CC)CCN1C(=O)c2c(c(C)c3c(oc4ccc(OC)cc43)c2C)C1=O	101% (inactive)
Nc1c(S(=O)(=O)O)cc(Br)c2c1C(=O)c1ccccc1C2=O	102% (inactive) and 107% (inactive)
CCCCCCCNC(=O)CCCNc1ncnc2c1ncn2-c1cccc(C(C)O)c1 (stereo not given)	59.7% (inactive)
Cc1nnc(/N=C2\NC(=O)/C(=C/c3ccc(N(C)C)cc3)S2)s1	87.2% (inactive)
COc1cccc(-c2nn(-c3ccccc3)cc2-c2ccnc(NCCCNS(=O)(=O)c3ccc(Br)cc3)c2)c1	35.5% (inactive)
Cc1ccc(-n2cc(/C=C/C(=O)c3ccc(S(C)(=O)=O)cc3)c(-c3ccc(S(C)(=O)=O)cc3)n2)cc1	106% (inactive)
CCC(C)N(CCNc1cc(OC)cc2cccnc12)CCC(C)C (stereo not given)	-24.8% (active)
Cc1cc2c(-c3nc4ccccn4c3NC3CCCCC3)c(O)c(O)cc2c(O)c1-c1c(C)cc2c(-c3nc4ccccn4c3NC3CCCCC3)c(O)c(O)cc2c1O	13.9% (inactive)
Cn1cc(-c2cnc3ccc(NC(=O)Nc4ccc(F)c(Br)c4)cc3n2)cn1	-6.86% (active)
CCOC(=O)N1C2CCC(C2)N1C(=O)OCC	105% (inactive)
COC(=O)C(Cc1ccccc1)NS(=O)(=O)/N=C1\NC(=O)NC1=C(Cl)Cl (stereo not given)	16.3% (inactive)
COc1ccc2c(CCCC(c3ccccc3)c3ccccc3)c3[n+](cc2c1OC)CCc1cc2c(cc1-3)OCO2	-73% (active)
N/C(=N\N=C\c1cc2ccccc2s1)N/N=C/c1cc2ccccc2s1	122% (inactive)
O=C1c2c(c3c4cccnc4[nH]c3c3ccc4ccccc4c23)C(=O)N1CCN1CCCCC1	29.4% (inactive)
C=C(C)[C@@H]1CC[C@]2(C(=O)N3CCN(C)CC3)CC[C@]3(C)[C@H](CC[C@@H]4[C@@]5(C)CC[C@H](O)C(C)(C)[C@@H]5CC[C@]43C)[C@@H]12	-67.3% (active)

SMILES	growth
CC(=O)N1CCN(CCNC(=O)n2cc(-c3ccncc3)c(-c3cc(O)cc(Cl)c3)n2)CC1	32.4% (inactive)
CCCCCCCC/C=C\CCCCCCCCOc1cccc(CC(=O)NCC[N+](C)(C)C)c1	93.1% (inactive)
CC(=O)c1ccc(NCn2nc(-c3ccc(Cl)cc3)oc2=S)cc1	100% (inactive)
O=C(/C=C/CN1CCOCC1)Nc1cc2c(Nc3cccc(Cl)c3F)ncnc2cc1OCCOC(F)F	-15.3% (active)
COc1cc(C)cc2oc3oc(=O)c(-c4csc(-c5cc6ccccc6oc5=O)n4)cc3c(=O)c12	102% (inactive)
Cc1ccc(Cn2c(-c3nonc3N)nc3ccccc32)cc1	58.8% (inactive)
C/C=C/C=N/NC(=S)Nc1ccccc1	107% (inactive)
CCO/C=N/NC(=O)c1ccncc1	107% (inactive)
C#Cc1cccc(Nc2nc(Cl)nc3cc(NC(=O)CCl)ccc23)c1	-71% (active)
CCOC(=O)C1=C(c2ccccc2)N=C2SC=C(c3ccc(Cl)cc3)N2C1c1ccc(Br)cc1 (stereo not given)	54.3% (inactive)
CCN(CC)CC(=O)Nc1c(C)cccc1C	101% (inactive)
Nc1ccc(N=Nc2ccc(S(=O)(=O)O)cc2)c2ccccc12	97.2% (inactive)
CCNCCNc1cc(-c2ccc(C(=O)OC)cc2)c(C#N)c2nc3ccccc3n12	31.4% (inactive)
Cc1cc(C)c2c(n1)sc1c(Nc3ccc(OCc4ccccc4)cc3)ncnc12	101% (inactive)
Fc1ccc(N/N=C/c2ccc(-n3cccn3)cc2)cc1	121% (inactive)
NC(=O)c1ncn([C@@H]2O[C@H](CO)[C@@H](O)[C@H]2O)n1	83.7% (inactive)
Cc1cc(N/N=C/c2ccccn2)nc2ccccc12	-13.3% (active)
CS(=O)(=O)c1cccnn1	74% (inactive)
c1ccc(-c2n(Cc3ccc4ccccc4c3)cc[n+]2Cc2ccc3ccccc3c2)cc1	-65.5% (active)
O=S1(=O)N(Cc2ccccc2)[C@@H](Cc2ccccc2)[C@H](O)[C@H](O)[C@H](Cc2ccccc2)N1Cc1ccccc1	-27.7% (active)
